LmPK inh = qHTS Assay for Inhibitors of Leishmania Mexicana Pyruvate Kinase (LmPK) | Q27686 | purified LmPK, Kinase-Glo ATP luminescence, 1 h | Potency, µM (doses to about 57.5 µM), without a hit: at the top dose activity change, negative = inhibition, most hits filed as inhibitors | hit rate 0.37% among 290,000; also: potency is read from the fitted curve at half-maximal effect; % is scaled to controls: 0 for no effect and ±100 for the full control effect
Target sequence (Q27686 whole entry, looked up): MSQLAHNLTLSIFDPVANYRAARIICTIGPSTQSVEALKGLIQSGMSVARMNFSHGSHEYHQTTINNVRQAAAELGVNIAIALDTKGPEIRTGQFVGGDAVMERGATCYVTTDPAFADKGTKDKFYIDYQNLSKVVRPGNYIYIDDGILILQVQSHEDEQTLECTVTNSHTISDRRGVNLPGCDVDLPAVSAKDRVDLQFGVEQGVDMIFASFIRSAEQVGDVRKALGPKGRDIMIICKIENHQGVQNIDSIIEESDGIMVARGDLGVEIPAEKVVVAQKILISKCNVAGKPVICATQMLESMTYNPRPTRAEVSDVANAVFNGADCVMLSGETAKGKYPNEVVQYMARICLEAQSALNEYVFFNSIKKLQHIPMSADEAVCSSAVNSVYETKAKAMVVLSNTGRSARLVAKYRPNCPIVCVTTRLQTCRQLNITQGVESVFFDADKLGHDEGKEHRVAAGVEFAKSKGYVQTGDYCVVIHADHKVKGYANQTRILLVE
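qHTS format; LmPK 0.1 nM; substrates PEP 0.5 mM and ADP 0.1 mM. One-hour room-temperature incubation, then coupled luciferase luminescence; 0.5 nM enzyme wells mark activation.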
Tb PYK inh = qHTS of Trypanosoma Brucei Inhibitors; hit rate 0.12% among 410,000; Potency, µM (highest dose often 76.8 µM), for the others: top-dose activity, negative = inhibition, actives largely listed as inhibitors; TbPYK enzyme, Kinase-Glo Plus ATP luminescence, 45 min; pyruvate kinase (Trypanosoma brucei), Q57TT1; also: potency is read from the fitted curve at half-maximal effect; % is scaled to controls: 0 for no effect and ±100 for the full control effect; nearly all actives have a fitted effect of over 50% in size
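ADP (130 uM final) triggers the TbPYK reaction after compound addition; incubation is 45 min at room temperature. Kinase-Glo Plus is then added and luminescence imaged. Normalized data are fitted to concentration-effect curves.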
CHX counter = Cycloheximide Counterscreen for Small Molecule Inhibitors of Shiga Toxin. cell reporter, cycloheximide protein synthesis inhibition counterscreen. max response, %. hit rate 12% among 300,000. AID 2314, 2010; in the data active = max response mostly above about 13%, no sharp cut-off; inactive = mostly below about 14%; also: read at 38.3 µM for the half of the compounds with a filed dose; 0% is about no effect
RE007 growth inh = qHTS Assay for Inhibitors of the HIV-1 protein Vpr | AID 651644, 2012 | hit rate 0.21% among 360,000 | Potency, µM (series often up to 92.2 µM), inactives show at the highest dose activity change, negative = less growth, most hits filed as inhibitors | S. pombe RE007 Vpr strain, BacTiter-Glo ATP luminescence, 24 h; active = well fitted falling curve with a large enough effect; inconclusive = small, poorly fitted or top-dose-only effect; inactive = no such curve, though single readings can be large or run the other way; also: potency is read from the fitted curve at half-maximal effect; % is scaled to controls: 0 for no effect and ±100 for the full control effect; nearly all actives have a fitted effect of over 50% in size
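Fission yeast RE007 carrying one integrated HIV-1 vpr copy, seeded at OD 0.01 in PMG+AL medium with 23 nL pinned compound. Grown 24 h at 30 degrees; viability read by BacTiter-Glo luminescence after 5 min.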
FBPA Giardia inh = qHTS Assay for Inhibitors of Fructose-1,6-bisphosphate Aldolase from Giardia Lamblia. hit rate 0.71% among 290,000. purified Giardia FBPA. AID 2451, 2010. Potency, µM (top dose mostly 59.6 µM), for the others: top-dose activity, negative = inhibition, most hits filed as inhibitors; also: potency is read from the fitted curve at half-maximal effect; % is scaled to controls: 0 for no effect and ±100 for the full control effect; nearly all actives have a fitted effect of over 55% in size
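40 nM FBPA preincubated 10 min at RT with compound (up to 57.5 uM final), then substrate plus GAPDH/TPI/NAD/arsenate coupling and diaphorase/resazurin added. Fluorescence read after 20 min at RT, 525/598 nm.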
Shiga toxin inh = A qHTS for Small Molecule Inhibitors of Shiga Toxin | Vero cells, Shiga toxin protein synthesis inhibition reporter | inhibition, % at 38.7 µM | hit rate 9.2% among 290,000; in the data active = inhibition mostly above about 28%, no sharp cut-off; inactive = mostly below about 43%; also: 0% is about no effect
The depositor's hits bear a star; [ ] = dose if it differs, or a comment. This excerpt belongs to a sample that is enriched for hits. Unless noted, calls follow the shape of the dose curve; as a rule, active = well fitted curve in the direction sought with a large enough effect; inconclusive = small, poorly fitted or top-dose-only effect, or another doubt; inactive = no such curve, though single readings can be large; an effect the other way counts as inactive or inconclusive.

Results for NC(=O)c1ccsc1NC(=O)c1ccc(N2CCCC2=O)cc1 ?
LmPK inh: -19%; Tb PYK inh: -20%; CHX counter: 22; RE007 growth inh: -23%; FBPA Giardia inh: -11%; Shiga toxin inh: 22

Results for O=C(c1ccc(N2CCC3(CC2)OCCO3)c([N+](=O)[O-])c1)N1CCOCC1 ?
LmPK inh: 0%; Tb PYK inh: -1%; CHX counter: 21*; RE007 growth inh: 19%; FBPA Giardia inh: -4%; Shiga toxin inh: 69*

How did Cc1cc(C)nc(Nc2ccc(C(=O)O)cc2)n1 do in these assays?
LmPK inh: 2%; Tb PYK inh: 3%; CHX counter: 13; RE007 growth inh: 3%; FBPA Giardia inh: -1%; Shiga toxin inh: 3

What do the screens show for `O=C(NCc1cccnc1)c1ccc(-c2ccccc2[N+](=O)[O-])o1`?
LmPK inh: 4%; Tb PYK inh: -2%; CHX counter: 11; RE007 growth inh: -11%; FBPA Giardia inh: -30%; Shiga toxin inh: 40*

Results for C=CCn1c(N/N=C/c2ccc(O)cc2)nc2ccccc2c1=O ?
LmPK inh: -16%; Tb PYK inh: 2%; CHX counter: 36*; RE007 growth inh: 6%; FBPA Giardia inh: -12%; Shiga toxin inh: 153*

What do the screens show for `NNc1nc(Nc2ccccc2)nc(N2CCCCC2)n1`?
LmPK inh: 1%; Tb PYK inh: -4%; CHX counter: 10; RE007 growth inh: -20%; FBPA Giardia inh: 7%; Shiga toxin inh: -7

How did COc1ccccc1-c1c(C)nn2c(-c3ccccc3)cc(-c3ccccc3)nc12 do in these assays?
Tb PYK inh: -7%

Results for O=C(CSc1nc2ccccc2s1)Nc1cc(S(=O)(=O)N2CCOCC2)ccc1O ?
LmPK inh: 7%; Tb PYK inh: inconclusive; CHX counter: 20*; RE007 growth inh: 15%; FBPA Giardia inh: 4%; Shiga toxin inh: 17

How did CCOC(=O)Cc1csc(NC(=O)c2ccc(OC)c(OC)c2)n1 do in these assays?
LmPK inh: -1%; Tb PYK inh: 0%; CHX counter: 2; RE007 growth inh: -9%; FBPA Giardia inh: 1%; Shiga toxin inh: -15

Results for O=C(/C=C/c1ccco1)NC(=S)Nc1cc(-c2nc3ccccc3s2)ccc1Cl ?
LmPK inh: 1%; Tb PYK inh: 6%; CHX counter: 58*; RE007 growth inh: 2%; FBPA Giardia inh: 0%; Shiga toxin inh: 94*

How did CC(C)N(Cc1ccccc1)C(=O)CN1c2cccc3cccc(c23)S1(=O)=O do in these assays?
Tb PYK inh: 2%; RE007 growth inh: -13%

How did O=C(NCC(c1cccs1)S(=O)(=O)c1cccs1)c1ccccc1F (centres undefined) do in these assays?
Tb PYK inh: -5%

What do the screens show for `COc1ccc2cc3cc(C(=O)N4CCCCCC4)oc3nc2c1`?
LmPK inh: -7%; Tb PYK inh: -18%; CHX counter: 41*; RE007 growth inh: 0%; FBPA Giardia inh: 8%; Shiga toxin inh: 72*

How did CC(C)(C)S(=O)N1Cc2cc(C(=O)Nc3ccc(-c4ccccc4)cc3)nc(-c3cccc(-c4cc5ccccc5o4)c3)c2[C@@H]1CCO (some centres undefined) do in these assays?
Tb PYK inh: -1%; RE007 growth inh: 8%

How did Cc1cccc(C(=O)NC2C(=O)NNC2c2ccc(Cl)cc2)c1 (centres undefined) do in these assays?
LmPK inh: 0%[11.5 µM]; Tb PYK inh: -16%; CHX counter: -5; RE007 growth inh: -16%; FBPA Giardia inh: inconclusive; Shiga toxin inh: -35

How did Cc1ccc(C(=O)Nc2ccc3ccccc3n2)cc1 do in these assays?
LmPK inh: -17%; Tb PYK inh: 8%; CHX counter: 41*; RE007 growth inh: -21%; FBPA Giardia inh: -2%; Shiga toxin inh: 42*

Results for CNC(=O)C(N)CSC(C)C1=C(C)c2cc3[n-]c(cc4nc(cc5[n-]c(cc1n2)c(C)c5CCC(=O)O)C(CCC(=O)O)=C4C)c(C)c3C(C)SCC(N)C(=O)NC.[Fe+2] (centres undefined) ?
Tb PYK inh: 1%

What do the screens show for `COc1cc(/C=N/NC(=O)CCC(=O)Nc2ccc(C)cc2)ccc1O`?
LmPK inh: 0%; Tb PYK inh: -1%; CHX counter: 3; RE007 growth inh: 11%; FBPA Giardia inh: 3%; Shiga toxin inh: -11

What do the screens show for `N=c1oc2ccc(Br)cc2cc1C(=O)NCc1ccc(F)cc1`?
LmPK inh: -9%; Tb PYK inh: -14%; CHX counter: 23*; RE007 growth inh: 5%; Shiga toxin inh: 9

How did C=C1C(c2ccc(C)cc2)=CCc2cc(C)cc(C)c21 do in these assays?
CHX counter: 39*; FBPA Giardia inh: 2%; Shiga toxin inh: 53*

What do the screens show for `Cc1c(NC(=O)C(C)C)cccc1-c1nc2ncccc2o1`?
LmPK inh: 0%; Tb PYK inh: -12%; CHX counter: 9; RE007 growth inh: 1%; FBPA Giardia inh: 10%; Shiga toxin inh: 25

Results for Cc1c(C)n2c(SCC(=O)N3CC(C)OC(C)C3)nnc2[nH]c1=O (centres undefined) ?
Tb PYK inh: 1%; RE007 growth inh: -8%

How did Cc1cc(C)cc(NC(=O)c2sc3nc(C)cc(C)c3c2N)c1 do in these assays?
LmPK inh: 0%; Tb PYK inh: -10%; CHX counter: 25*; RE007 growth inh: -10%; FBPA Giardia inh: 4%; Shiga toxin inh: 118*

How did O=C(NCCC1=CCCCC1)c1cnccn1 do in these assays?
LmPK inh: 2%; Tb PYK inh: -6%; CHX counter: 20*; RE007 growth inh: 7%; FBPA Giardia inh: 0%; Shiga toxin inh: 42

How did Cc1cc(C)n2nc(C(=O)Nc3cccc(S(=O)(=O)N(C)c4ccccc4)c3)nc2n1 do in these assays?
LmPK inh: 2%; Tb PYK inh: 5%; CHX counter: 4; RE007 growth inh: -11%; FBPA Giardia inh: 0%; Shiga toxin inh: 16

What do the screens show for `Cc1ccc(C(=O)N(CCCN(C)C)c2nc3ccc(Cl)cc3s2)cc1C`?
LmPK inh: -7%[11.5 µM]; Tb PYK inh: 1%; CHX counter: -7; RE007 growth inh: 1%; FBPA Giardia inh: -11%; Shiga toxin inh: -32

Results for CCOC(=O)C1CCCN(C(=O)c2cc(S(=O)(=O)N(C)C)ccc2N2CCCC2)C1 (centres undefined) ?
Tb PYK inh: 0%; RE007 growth inh: 6%

Results for CCC(Oc1ccc(F)cc1)C(=O)Nc1nc(-c2ccc(F)cc2)ns1 (centres undefined) ?
Tb PYK inh: -4%

Results for C=C1c2ccccc2NC(=S)N1Cc1ccc2c(c1)OCO2 ?
LmPK inh: -2%; Tb PYK inh: -8%; CHX counter: 41*; RE007 growth inh: -12%; FBPA Giardia inh: -6%; Shiga toxin inh: 65*

Results for CCOC(=O)N/N=C/c1c(F)c(F)c(F)c(F)c1F ?
LmPK inh: 0%; Tb PYK inh: -3%; CHX counter: -1; RE007 growth inh: -6%; FBPA Giardia inh: 5%; Shiga toxin inh: 12

What do the screens show for `COc1ccc(CNC(=O)COC(=O)c2ccc(S(=O)(=O)NCc3ccco3)cc2)cc1`?
Tb PYK inh: -8%; RE007 growth inh: -4%

Source: PubChem BioAssay (National Center for Advancing Translational Sciences (NCATS))
